These results are taken from PubChem BioAssay (NCI).

This is part of a sample that, as a whole, favours compounds with a hit. Of some 83,000 tested, about 20% had one in any assay.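 Compound tested at a single concentration for 48 hours in 96-well plates; a percent growth value below 10 was scored as active.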 Unmarked numbers belong to inactive results. The source made the active and inactive calls.

What all share (assay): NCI-60 one-dose screen, 48 h (100 = growth as untreated, 0 = no growth, -100 = all killed)
Settings in all cases: 10 µM unless noted

The test system of test [1] is NCI-H23 lung.
Test [2] has as its system NCI-H226 lung.
Test [3] has as its system NCI-H322M lung.
Test [4] relates to HOP-62 NSCLC.
For test [5], the system named is NCI-H460 lung.
Test [6] concerns HOP-92 NSCLC.
The test system of test [7] is NCI-H522 lung.
In test [8] the test system is A549/ATCC NSCLC.
Test [9] relates to 786-0 renal.
For test [10], the system named is COLO 205 colon.
The test system of test [11] is DU-145 prostate.
Test [12] deals with K-562 leukemia.
In test [13] the test system is MALME-3M melanoma.
Test [14] has as its system MDA-MB-231 breast.
The test system of test [15] is RXF 393 renal.
For test [16], the system named is SF-268 CNS.
The test system of test [17] is SF-295 CNS.
The test system of test [18] is SF-539 CNS.
The subject of test [19] is UACC-257 melanoma.
The test system of test [20] is M14 melanoma.

For the molecule `COc1ccc(NC(=O)c2sc3nc(C)c(C(=O)c4ccccc4)cc3c2N)cc1`, the growth in [1] is 96.1%; in [2], 97.2%; in test [3], 64.7%; in test [4], 97.7%; in test [5], 61.3%; in test [6], 111%. In addition, the growth is 80.8% in test [7]; 52% in [8]; 96.4% in test [9]; 108% in [10]; 116% in test [11]; 94.2% in test [12]. In addition, the growth in test [13] was 102%; in test [14], 98.6%; in test [15] it was 87.8%; in test [16], 104%; in test [17], 103%; in test [18], 102%. Further, the growth in test [19] is 96.9%; in test [20], 106%.

As for `CC(C)=CCC[C@](C)(O)C1CC[C@]2(C)[C@@H]1CC[C@@H]1[C@@]3(C)CC/C(=N\OCCC#N)C(C)(C)[C@@H]3CC[C@]12C` (stereo not given in full), the growth in [1] was 72.5%; in [2], 68%; in [3], 98.8%; in test [4], 89.5%; in test [5], 79.6%; in test [6] it was 105%. Moreover, the growth in [7] is 68.7%; in [8] it was 76.2%; in test [9] it was 86.2%; in test [10] it was 83.9%; in test [11], 83.9%; in test [12], 67.6%. The growth was 71.8% in test [13]; 94.1% in test [14]; 109% in [15]; 87.4% in test [16]; 97.9% in [17]; 91.9% in test [18]. In addition, the values for the growth in test [19] and in test [20] were 86.1% and 88.5%, respectively.

As to `COc1ccc2c(O)cc3c(c2c1)[C@H](CCl)CN3C(=O)c1cc2cc(NC(=O)CCN3CCOCC3)ccc2[se]1`, the growth was -50.7% (active) in test [1]; -12.5% (active) in test [2]; -87.8% (active) in [3]; -79.7% (active) in test [4]; -7.37% (active) in [5]; 94.8% in [6]. Further, the growth is -82.5% (active) in [7]; -29.5% (active) in test [8]; -59.8% (active) in test [9]; -78.2% (active) in [10]; -0.877% (active) in [11]; 70.1% in [12]. The growth was -88% (active) in [13]; -58.4% (active) in test [14]; -88.4% (active) in [15]; -42.7% (active) in [16]; -77.7% (active) in test [17]; -64.4% (active) in test [18]. The growth in test [19] is -47.5% (active); in test [20], -71.1% (active).

With `CCOC(=O)C#Cc1c(CC(=O)OCC)nnn1[C@H]1O[C@@H](CO)[C@@H]2OC(C)(C)O[C@@H]21`, the growth in test [1] is 95.3%; in [2] it was 93.8%; in test [3] it was 93.9%; in test [4] it was 101%; in test [5], 104%; in test [6], 75.1%. Also, the growth is -57.6% (active) in test [7]; 75.9% in test [8]; 83.9% in test [9]; -40.3% (active) in test [10]; 94.5% in test [11]; 10.3% in test [12]. Also, the growth in test [13] is 26.6%; in test [14], 105%; in test [15], 3.65% (active); in test [16] it was 105%; in test [17] it was 97.4%; in [18] it was 75.3%. Also, the growth in [19] is 62.8%; in test [20], 58.3%.

Consider `COc1ccc(/C=C\c2cc(OC)c(OC)c(OC)c2)cc1OCC(=O)Nc1nc2ccccc2s1`, for which the growth was 23.5% in [1]; 41.7% in test [2]; 61.6% in test [3]; 62.5% in test [4]; 1.29% (active) in test [5]; 50.6% in test [6]. Also, the growth in [7] was -21.8% (active); in [8], 29.9%; in [9], 51.4%; in [10] it was 6.65% (active); in test [11], -27.3% (active); in test [12] it was 15.6%. The growth in test [13] was 49.7%; in test [14], 21.8%; in test [15], 20.6%; in test [16], 24.1%; in [17], 9.97% (active); in test [18], 11.8%. Further, the growth in test [19] was 54.4%; in test [20], 27.6%.

As to `Cc1cc(C(=O)Nc2cc(Nc3ncccc3-c3ncnc4nc[nH]c34)ccc2F)cc(C(C)(C)C#N)c1`, the growth in test [1] was 19.1%; in [2], 39.9%; in test [3] it was 56.6%; in test [4], 48.5%; in test [5], 33.4%; in test [6] it was -13.4% (active). Besides, the growth in [7] was 53.7%; in test [8], 48.7%; in [9], 63.5%; in test [10], 13.3%; in test [11] it was 60%; in [12] it was 6.28% (active). Also, the growth was 12.9% in test [13]; 17% in test [14]; 88.5% in test [15]; 64.7% in test [16]; 68.6% in test [17]; 33.9% in test [18]. Besides, the results for the growth in test [19] and in [20] were 24.5% and 5.3% (active), respectively.

`O=C(/C=C/c1ccc(Cl)cc1)c1ccc(-n2cc(CN3CCN(c4cc5c(cc4F)c(=O)c(C(=O)O)cn5C4CC4)CC3)nn2)cc1`: the growth in test [1] is 85.4%; in [2] it was 76.3%; in [3], 78.1%; in test [4], 85.5%; in test [5], 82.2%; in test [6], 84.8%. For the same molecule, the growth is 79.1% in test [7]; 89% in [8]; 78.1% in test [9]; 97.1% in [10]; 90.8% in test [11]; 67.5% in test [12]. In addition, the growth in test [13] is 84.8%; in [14], 88.1%; in test [15], 75%; in [16], 77.3%; in [17], 90.7%; in test [18], 92.8%. The growth was 91.7% in [19] and 88.7% in test [20].

For `C#CCOc1cccc(-c2ncnc3cc(NC(=O)CCl)ccc23)c1`, the growth is 10.3% in [1]; -11% (active) in [2]; 71.8% in test [3]; -46.2% (active) in test [4]; -18.7% (active) in test [5]; -67.1% (active) in test [6]. For the same molecule, the growth in test [7] was -77.1% (active); in [8] it was 16.7%; in test [9], -85.4% (active); in test [10] it was -82.4% (active); in test [11] it was 13.9%; in test [12] it was 2.03% (active). Besides, the growth is -78.8% (active) in test [13]; -36.4% (active) in [14]; -87.9% (active) in test [15]; -42.2% (active) in test [16]; 34.4% in [17]; -43.9% (active) in test [18]. Moreover, the growth was 42.8% in test [19] and -52.3% (active) in [20].
